UBC9 SUMO inh: inhibitors of in vitro SUMOylation cascade, primary screen, biochemical, HTRF, uHTS; SUMO-conjugating enzyme UBC9 (Homo sapiens), P63279; HTRF SUMOylation assay, SAE1/SAE2 + UBC9; inhibition, % at 35 µM; 0.36% of 290,000 active; in the data active = inhibition above about 50%, passing the limit was not always enough
p97 ATPase inh: inhibitors of human p97 ATPase, primary screen, biochemical; inhibition, % at 8 µM; recombinant p97 ATPase, Kinase-Glo ATP luminescence, 3 h; AID 1481, 2009; 0.42% of 220,000 active; in the data active = inhibition above about 15%;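 note: 0% = DMSO vehicle and 100% = wells lacking enzyme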
Target sequence (P55072 whole entry, looked up): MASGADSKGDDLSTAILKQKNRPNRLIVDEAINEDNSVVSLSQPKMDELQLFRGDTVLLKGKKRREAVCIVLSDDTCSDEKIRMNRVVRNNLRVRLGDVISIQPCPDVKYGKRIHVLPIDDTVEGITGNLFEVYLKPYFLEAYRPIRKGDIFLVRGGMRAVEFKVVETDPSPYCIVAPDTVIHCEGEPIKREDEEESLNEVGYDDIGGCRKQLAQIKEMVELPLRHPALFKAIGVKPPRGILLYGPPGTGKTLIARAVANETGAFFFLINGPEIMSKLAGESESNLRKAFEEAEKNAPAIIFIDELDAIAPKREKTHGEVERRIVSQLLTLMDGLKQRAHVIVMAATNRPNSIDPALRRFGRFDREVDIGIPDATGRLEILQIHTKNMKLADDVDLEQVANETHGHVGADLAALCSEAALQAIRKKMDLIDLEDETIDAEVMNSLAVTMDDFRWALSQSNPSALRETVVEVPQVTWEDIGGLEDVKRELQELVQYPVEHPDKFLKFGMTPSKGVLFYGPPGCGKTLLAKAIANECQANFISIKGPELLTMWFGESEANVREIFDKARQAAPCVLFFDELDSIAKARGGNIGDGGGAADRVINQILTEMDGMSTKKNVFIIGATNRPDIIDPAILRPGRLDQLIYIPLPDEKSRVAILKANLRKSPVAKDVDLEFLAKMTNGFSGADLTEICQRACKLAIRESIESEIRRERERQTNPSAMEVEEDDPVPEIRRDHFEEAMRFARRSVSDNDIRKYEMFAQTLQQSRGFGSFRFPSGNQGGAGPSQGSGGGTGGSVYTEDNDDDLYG
FAS TE block: FAS thioesterase domain inhibitors, primary screen, biochemical, fluorescence intensity, uHTS | Fatty acid synthase (Homo sapiens), P49327 | recombinant FAS-TE, OMFH fluorogenic substrate, fluorescence endpoint | AID 602261, 2012 | inhibition, % at 15 µM | 0.67% of 360,000 active;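 active = compounds whose normalised, plate-corrected inhibition of enzyme fluorescence in the single-dose primary screen is 50% or more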;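 note: 0% = DMSO with enzyme and 100% = substrate without enzyme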
Redox H2O2 prof: compounds producing H2O2 with reducing agent – biochemical, NIH compound library profiling, artefact control for MLSCN library redox annotation, primary screen; AID 878, 2007; DTT-dependent redox cycling H2O2, phenol red/HRP absorbance; 100% = 100 µM peroxide control, 0% = buffer; 0.03% of 200,000 active; activation, % at 10 µM;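 active = activation of at least 50% relative to the plate's high and low controls in the primary single-dose screen; inactive = activation below 50%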;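 note: compound incubated with DTT at 0.8 mM final as the reducing agent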
Furin inhibitor: human furin inhibitors, primary screen, biochemical, fluorescence intensity; inhibition, % at 20 µM or 30 µM; P09958; 0.061% of 220,000 active; AID 463115, 2010; purified furin, fluorogenic substrate cleavage; in the data active = inhibition above about 25%
PKD1 kinase inh: inhibitors of human PKD1 kinase, biochemical, fluorescence polarization. Serine/threonine-protein kinase D1 (Homo sapiens), Q15139. PKD1 kinase fluorescence polarization assay. inhibition, % (test concentration not listed). 0.056% of 200,000 active. AID 797, 2007; in the data active = inhibition above about 50%
FAS-TE inh conf: FAS thioesterase domain inhibitors, confirmation, biochemical, fluorescence intensity, single concentration; shares compounds with FAS TE block; inhibition, % at 15 µM; 45% of 2,300 active; AID 624325, 2012; recombinant FAS-TE, OMFH fluorogenic substrate;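 active = compounds inhibiting the enzyme by at least 50% at 15 µM in any one of the replicates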;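 note: 0% = enzyme with DMSO only and 100% = wells lacking enzyme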
The depositor's hits bear a star; . = no result given. Hits are enriched below; roughly 1.2% of the tested compounds scored in any of these assays.

SMILES	UBC9 SUMO inh	p97 ATPase inh	FAS TE block	Redox H2O2 prof	Furin inhibitor	PKD1 kinase inh	FAS-TE inh conf
CC(C)C[C@@]12C(=O)N(c3cccc(Cl)c3)C(=O)N1[C@H](c1ccc(Cl)cc1)[C@@H]1C(=O)N(C3CCCCC3)C(=O)[C@@H]12	.	.	90*	.	.	.	28
COc1ccc(C(=O)NC(CC(=O)O)c2cc([N+](=O)[O-])ccc2Cl)c(SC)c1 (configuration not stated)	-3	3	50*	0	-23	-4	64*
COc1ccc(NC(=O)c2nc[nH]c2C(=O)N[C@H](C)c2ccccc2)cc1	-16	.	56*	.	-35	.	50*
Cc1ccc(N2C(=O)[C@@H]3[C@H](C2=O)C2c4ccccc4C=NN2[C@@H]3C(=O)c2ccc(Cl)cc2)cc1 (some centres not stated)	5	-4	82*	-1	-3	3	0
CCOC(=O)[C@]12CCCC=C1N(Cc1ccco1)C(=O)[C@H](CC(=O)NCCCN1CCCC1=O)C2	.	.	-11	.	.	.	.
COc1ccc([N+](=O)[O-])cc1NC(=O)CC1SC(=Nc2cccc(C)c2C)N(/N=C/c2cccc(OC)c2OC)C1=O (configuration not stated)	5	14	87*	1	-2	4	8
COc1ccc([C@@H]2[C@@H]3C(=O)N(C(C)(C)C)C(=O)[C@@H]3[C@]3(Cc4ccc(Cl)cc4)C(=O)N(c4cccc(C)c4)C(=O)N23)cc1	-12	.	83*	.	.	.	39
COc1cccc(N=Nc2c(N)[nH]n3c(=O)cc(-c4ccccc4)nc23)c1	-29	-1	4	-4	2	-1	.
O=C(O)c1cscc1-c1cccc2ccccc12	.	.	-8	.	.	.	.
O=C(NNC(=O)c1cc(S(=O)(=O)N2CCOCC2)c(Cl)cc1Cl)c1ccccc1F	.	.	-8	.	.	.	.
NS(=O)(=O)c1ccc(CCNC(=O)COC(=O)c2cc([N+](=O)[O-])ccc2N2CCOCC2)cc1	.	.	14	.	.	.	.
COc1ccc(/C=C(\NC(=O)c2ccc([N+](=O)[O-])cc2)C(=O)N2CCOCC2)cc1	-12	-4	82*	-1	-6	-2	87*
CCCCCn1c(=NC(C)=O)c(C#N)cc2c(=O)n3ccccc3nc21	30	-2	61*	1	-87	0	23
O=C(COC(=O)c1cc([N+](=O)[O-])ccc1N1CCOCC1)NC1CCS(=O)(=O)C1 (configuration not stated)	.	.	16	.	.	.	.
O=C1CSc2ccc(C(=O)Nc3cccc(S(=O)(=O)Nc4ccc(Br)cc4)c3)cc2N1	-19	2	50*	-1	-16	-1	21
O=[N+]([O-])c1cccc(/C=N/Nc2nc(N3CCOCC3)nc(N3CCOCC3)n2)c1	0	1	12	0	-15	-6	.
CN1C[C@@H]2C(c3ccc(Cl)nc3)C3(c4ccc(C#N)cc4)CC2(C3)[C@H]1c1ccccc1 (some centres not stated)	-3	.	34	.	-30	.	.
O=C(CCC(=O)Nc1ccc(F)cc1)N/N=C/c1cc([N+](=O)[O-])ccc1O	-11	-5	56*	-1	-1	-6	65*
CCCNC(=O)/C(=C/c1cn(S(=O)(=O)N(C)C)c2ccccc12)NC(=O)c1ccc(OC)cc1	15	3	81*	-1	-35	-2	88*
Cc1ccc(C(=O)N/C(=C\c2cn(S(=O)(=O)N(C)C)c3ccccc23)C(=O)NCCN2CCOCC2)cc1	-5	.	60*	.	.	.	67*
CCOC(=O)c1ccc(-c2c(-c3ccc4c(c3)OCO4)noc2C)cc1F	6	.	24	.	.	.	.
CCCC(=O)OCCNc1cc(Sc2nc3ccccc3[nH]2)c2nonc2c1[N+](=O)[O-]	44	2	75*	0	8	-6	78*
O=[N+]([O-])c1ccc(CS(=O)(=O)c2ccc(Cl)cc2)cc1	26	.	8	.	.	.	.
CCc1nn(CCCC(=O)NC2CCCCC2C)c(=O)c2cc3occc3n12 (configuration not stated)	.	.	0	.	.	.	.
COc1ccc2nc(/N=C(\N)NC(=O)N3c4ccccc4Sc4ccccc43)nc(C)c2c1	17	3	14	3	-26	-10	.
SMILES	UBC9 SUMO inh	p97 ATPase inh	FAS TE block	Redox H2O2 prof	Furin inhibitor	PKD1 kinase inh	FAS-TE inh conf
O=C(Nc1cccc(S(=O)(=O)N2CCCCC2)c1)c1ccc2c(=O)n3c(nc2c1)CCCCC3	-12	14	60*	0	-12	0	22
O=[N+]([O-])c1cc(CS(=O)(=O)Oc2ccc(Cl)cc2)c(O)c([N+](=O)[O-])c1	.	.	57*	.	.	.	68*
Cc1ccc2cc3cc(C(=O)NCCCN4CC(C)CC(C)C4)oc3nc2c1 (configuration not stated)	28	.	-4	.	.	.	.
CC(C)C[C@@]12C(=O)N(c3cccc(Br)c3)C(=O)N1[C@H](c1ccc(Cl)cc1)[C@@H]1C(=O)N(C3CCCCC3)C(=O)[C@@H]12	.	.	92*	.	.	.	19
CC1(C)CC2CC(C)(CN2S(=O)(=O)c2ccc(C(=O)Nc3ccc(Cl)c(S(=O)(=O)N4CCOCC4)c3)cc2)C1 (configuration not stated)	-12	6	80*	2	-19	-4	13
Cc1nonc1NC(=O)CSc1nc2ccccc2[nH]1	11	0	-9	-2	-23	0	.
Cc1ccc2c(Cl)cc(Cl)c(OCC(=O)Nc3cc(S(=O)(=O)N(C)C)ccc3C)c2n1	-11	-8	52*	0	-6	-5	2
C(=N\Nc1nccc(-c2cccnc2)n1)/c1ccccc1	45	-19	-1	.	3	.	.
CCCCCN1C=CC=C/C1=C\C=C(C#N)C#N	8	-8	23	.	-13	.	.
CCCOc1ccc(N2C(=O)CC(SC(=NC)Nc3ccc(F)cc3)C2=O)cc1 (configuration not stated)	15	-1	-1	0	-17	-2	.
Nc1c(Cl)ncnc1Nc1ccc(C(=O)O)cc1	.	.	-6	.	.	.	.
COc1ccccc1NS(=O)(=O)c1cc(NC(=O)c2sccc2C)ccc1N1CCCC1	-13	3	58*	-1	-22	-4	3
CC1C(=O)N(Cc2cn(Cc3ccco3)nn2)CCS(=O)(=O)N1Cc1ccc(-c2ccc(F)cc2)cc1 (configuration not stated)	.	.	5	.	.	.	.
CC(C)c1cccc(C(C)C)c1OC(=O)[C@H]1OC(c2ccc(Br)cc2)=C[C@@H]1c1ccc(Br)cc1	.	.	34	.	.	.	.
O=C(NCCCc1ccccc1)c1cccc([N+](=O)[O-])c1	12	1	67*	-1	-21	-5	51*
